The results in this text go back to PubChem BioAssay (NCATS).

Assay [1] has as its target Lysosomal acid glucosylceramidase (Homo sapiens) (UniProt P04062). As to the kind of experiment: Glucocerebrosidase-p2 (AID 348; in the data active means potency below about 10 µM; further: potency means the concentration at half of the fitted maximal effect). The settings on record: purified GBA, blue fluorogenic substrate, 40 min. In a few lines: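 Compounds titrated from 0.6 nM upwards against 0.2 nM enzyme in pH 5.9 citric acid/KH2PO4, taurocholate, tween-20; blue fluorogenic substrate 80 uM, 40 min room temperature, stopped and read Ex 365/Em 440 for AC50.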

Assay [2] is described as follows: AP1 Signaling Pathway (AID 357; active means well fitted curve in either direction with a large enough effect, not every such curve was filed as active; further: on the % scale 0 is the no-effect control and ±100 the full control effect). The settings on record: ME-180 AP-1-bla reporter, EGF-induced, beta-lactamase ratio, 5 h; at 7.69 µM (top of the series) unless noted. Summed up: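 ME-180 cells with beta-lactamase reporter under AP-1 response element, stimulated with EC50 EGF; compounds tested in titration series, 5 h at 37 °C. CCF4 substrate added 2.5 h at room temperature; 460/530 nm emission ratio gave %activity and AC50.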

Assay [3] in a line: NFAT Signaling Pathway (AID 444; active means well fitted curve in either direction with a large enough effect, not every such curve was filed as active;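 further: carbachol stimulus at about its EC50 of 1 µM final; on the % scale 0 is the no-effect control and ±100 the full control effect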). The settings on record: Jurkat NFAT-bla M1, carbachol, beta-lactamase ratio, 5 h; at 7.69 µM (top of the series) unless noted. Summed up:
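Jurkat cells carrying an NFAT-driven β-lactamase reporter and co-transfected muscarinic M1 receptor were treated with compound plus carbachol (1 uM final, an EC50 level) for 5 h at 37 °C. CCF4 loading followed for 1 h at RT; 460/530 nm ratio gave %activity.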

Assay [4] can be described thus: Stat Signaling Pathway (AID 446; active means well fitted curve in either direction with a large enough effect, not every such curve was filed as active;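 further: ME-180 cervical cancer cells given 40 pM IL-6 alongside compound; SIE-controlled beta-lactamase reporter measured as 460/530 nm FRET emission ratio; on the % scale 0 is the no-effect control and ±100 the full control effect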). The settings on record: ME-180 SIE beta-lactamase reporter, IL-6 stimulated, 5 h; at 7.69 µM (top of the series) unless noted. In a few lines:
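Reporter line: ME-180 cervical carcinoma, SIE-beta-lactamase. Treatment: compound with 40 pM IL-6, 5 hrs, 37 C, in low-serum OPTI-MEM with 10 mM HEPES pH 7.3. Detection: 460/530 nm fluorescence.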

The target in assay [5] is Glucocorticoid receptor (Homo sapiens) (UniProt P04150). The assay is described as follows: GR-GFP Redistribution (AID 450;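 active means compounds whose dose series gives a full or clear partial fitted curve of increased nuclear translocation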; further: potency means the concentration at half of the fitted maximal effect). The following applies: U2OS GR-GFP nuclear translocation, laser cytometry, 2 h.
Assay [6] has the same target. The assay is described as follows: GR-EFC Redistribution (AID 451; calls by dose curve; further: potency means the concentration at half of the fitted maximal effect). The settings on record: CHO-K1 GR-EFC translocation, beta-gal luminescence, 2 h. In a few lines: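 CHO-K1 cells stably expressing nuclear-localized β-gal enzyme acceptor and GR fused C-terminally to the enzyme donor fragment; ligand-driven nuclear translocation restores β-gal by complementation. Compounds titrated up to 46 uM final, 2 h at 37 °C; luminescence read.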

Assay [7] deals with Mitogen-activated protein kinase 10 (Mus musculus) (UniProt Q61831). As to the kind of experiment: JNK3 AlphaScreen Assay (AID 530; active means well fitted curve in either direction with a large enough effect, not every such curve was filed as active;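 further: kinase came from lysate of stimulated human HepG2 cells; signal reports phosphorylation of biotinylated GST-cJun 1-79 at Ser73 with 10 µM ATP; on the % scale 0 is the no-effect control and ±100 the full control effect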). The settings on record: JNK3 lysate, c-Jun phosphorylation; series mostly up to 57.1 µM. In a few lines: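 Inhibitors reduce antibody binding to phosphorylated biotin-cJun, lowering AlphaScreen luminescence. Lysates from HepG2 cells pre-activated by IL-1beta plus TNF-alpha supplied JNK3; compounds were titrated.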

The target in assay [8] is 3',5'-cyclic-AMP phosphodiesterase 4B (Homo sapiens) (UniProt Q07343). As to the kind of experiment: qHTS Assay for Inhibitors of PDE-IV (AID 607; active means well fitted activation curve with a large enough effect in the main read-out, with a control signal flat, not every such curve was filed as active; further: % of control where 0% means no effect). The settings on record: HEK293 ACTOne CNG channel cells, membrane potential fluorescence; series mostly up to 22.9 µM. Summed up: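 Cell-based read-out of cAMP via a modified cyclic nucleotide-gated channel and membrane potential dye (535/590 nm) in HEK293 cells expressing PDE4 endogenously. Compounds tested up to 22.9 uM final; 100 uM RO 20-1724 reference.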

The target of assay [9] is Cytochrome P450 3A4 (Homo sapiens) (UniProt P08684). The assay is described as follows: qHTS Assay for Activators of Cytochrome P450 3A4 (AID 885). Further: nearly all actives have a fitted effect of over 65% in size. The following applies: recombinant CYP3A4, Luciferin-PPXE luminescence, 60 min; series mostly up to 57.1 µM. Summed up:
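Signal was normalized against complete inhibition by 57 uM ketoconazole. The reaction used 20nM CYP3A4 with 25uM Luciferin-PPXE, 10-min compound preincubation and a 60-min NADPH-supported step at RT.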
(In general: qHTS replaces the single test concentration by a dilution series.)

Assay [10] in a line: qHTS Assay for Lipid Storage Modulators (AID 1519; calls by dose curve). The following applies: Drosophila S3 cells, BODIPY lipid droplet/cell ratio, laser cytometry, cells loaded with oleic acid; for activity change, negative = inhibition: at 57.5 µM (top of the series). In a few lines:
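Cells seeded at 5,000 per well were treated with compounds over a concentration series and loaded with oleic acid (400 uM, as added). Lipid droplet fluorescence (488 nm excitation, 500-530 nm channel) was read by laser-scanning cytometry and normalized to 20 uM Triacsin C.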

The target in assay [11] is Dual specificity protein kinase CLK4 (Homo sapiens) (UniProt Q9HAZ1). As to the kind of experiment: qHTS Assay for Inhibitors of CDC-like Kinase 4 (Kinase-Glo Assay) (AID 1770). Further: on the % scale 0 is the no-effect control and ±100 the full control effect; nearly all actives have a fitted effect of over 65% in size. The settings on record: recombinant Clk4, Kinase-Glo ATP depletion luminescence; series mostly up to 66.7 µM. Summed up:
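Clk4 25 nM, RS peptide 100 uM, ATP 1 uM, pH 7.5 Tris, 10 mM MgCl2, 2.5 mM DTT; 4.5 h RT; ATP depletion read by Kinase-Glo luminescence.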

Assay [12] has the same target. The assay is described as follows: qHTS Assay for Inhibitors of CDC-like Kinase 4 (ADP-Glo Assay) (AID 1771). Further: on the % scale 0 is the no-effect control and ±100 the full control effect; nearly all actives have a fitted effect of over 70% in size. The settings on record: recombinant CLK4, ADP-Glo luminescence; series mostly up to 80 µM. Summed up: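 Luminescence from ADP-Glo reports ADP produced by 25 nM Clk4 acting on 100 uM RS repeat peptide with 1 uM ATP over 1 hr at room temperature; residual ATP is depleted before ADP is converted to ATP for detection.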

Assay [13] has the same target. The assay is described as follows: qHTS Assay for Inhibitors of CDC-like Kinase 4 (ADP-FP Assay) (AID 1795). Further: on the % scale 0 is the no-effect control and ±100 the full control effect; nearly all actives have a fitted effect of over 60% in size. The settings on record: Transcreener ADP fluorescence polarization; series mostly up to 50 µM. Summed up:
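Kinase activity was followed as ADP output, converted from fluorescence polarization with a calibration curve. Reactions ran one hour at low ATP (1 uM) with RS peptide substrate.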

Assay [14] deals with Ubiquitin carboxyl-terminal hydrolase 1 (Homo sapiens) (UniProt O94782). As to the kind of experiment: Inhibitors of USP1/UAF1: Pilot qHTS (AID 504865).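 Further: rhodamine fluorescence freed from ubiquitin-rhodamine substrate followed over time; top concentration of the series differs between compounds; on the % scale 0 is the no-effect control and ±100 the full control effect; nearly all actives have a fitted effect of over 35% in size.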 The settings on record: purified USP1/UAF1, Ub-rhodamine cleavage fluorescence; series mostly up to 54.9 µM. In a few lines: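 Enzyme-free wells gave the negative control, while test wells held 1nM USP1/UAF1 preincubated with compound for 15 min at room temperature. Ub-Rho at 150nM final started the reaction, and fluorescence at 480/540 nm was recorded kinetically.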

Assay [15] can be described thus: Primary qHTS for small molecule stabilizers of the endoplasmic reticulum resident proteome: Secreted ER Calcium Modulated Protein (SERCaMP) assay (AID 1508630). Further: on the % scale 0 is the no-effect control and ±100 the full control effect. The following applies: SH-SY5Y GLuc-SERCaMP (Gaussia luciferase released on ER calcium loss) secretion, thapsigargin, luminescence; series mostly up to 38.4 µM. Summed up: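 GLuc-SERCaMP-expressing SH-SY5Y cells, pretreated 16 h with compound, are challenged with thapsigargin to empty ER calcium stores; after 4 h, coelenterazine is added directly to the medium and luminescence is imaged.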

Assay [16] can be described thus: qHTS Assay for Identification of Small Molecule Agonists for Hypoxia Response Element Signaling Pathway (AID 914; active means well fitted activation curve with a large enough effect in the signal ratio, with a control signal flat, not every such curve was filed as active; the % refers to the signal ratio; further: % of control where 0% means no effect). The settings on record: ME-180 (cervical carcinoma) HRE-bla reporter, beta-lactamase ratio, CoCl2, 17 h; activation: stronger effect = higher value. Summed up: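 Read-out: CCF4 FRET ratio of 460nm to 530nm emission (excitation 405nm) after 2.5 hours at room temperature, taken from HRE-bla ME-180 cells that had been exposed to compound and EC50 CoCl2 for 17 hours.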

Setting [17] is: measured here: cell count channel max response.
The mark [18] stands for this setting: measured here: lipid channel max response.

Inconclusive results are not listed. Activity calls are given as the source filed them. Unless noted, the call rests on the fitted dose curve; in most records, active means well fitted curve in the direction sought with a large enough effect; inconclusive means small, poorly fitted or top-dose-only effect, or another doubt; inactive means no such curve, though single readings can be large; an effect the other way counts as inactive or inconclusive.

Chain of 3',5'-cyclic-AMP phosphodiesterase 4B (Homo sapiens) (Q07343 whole entry, looked up): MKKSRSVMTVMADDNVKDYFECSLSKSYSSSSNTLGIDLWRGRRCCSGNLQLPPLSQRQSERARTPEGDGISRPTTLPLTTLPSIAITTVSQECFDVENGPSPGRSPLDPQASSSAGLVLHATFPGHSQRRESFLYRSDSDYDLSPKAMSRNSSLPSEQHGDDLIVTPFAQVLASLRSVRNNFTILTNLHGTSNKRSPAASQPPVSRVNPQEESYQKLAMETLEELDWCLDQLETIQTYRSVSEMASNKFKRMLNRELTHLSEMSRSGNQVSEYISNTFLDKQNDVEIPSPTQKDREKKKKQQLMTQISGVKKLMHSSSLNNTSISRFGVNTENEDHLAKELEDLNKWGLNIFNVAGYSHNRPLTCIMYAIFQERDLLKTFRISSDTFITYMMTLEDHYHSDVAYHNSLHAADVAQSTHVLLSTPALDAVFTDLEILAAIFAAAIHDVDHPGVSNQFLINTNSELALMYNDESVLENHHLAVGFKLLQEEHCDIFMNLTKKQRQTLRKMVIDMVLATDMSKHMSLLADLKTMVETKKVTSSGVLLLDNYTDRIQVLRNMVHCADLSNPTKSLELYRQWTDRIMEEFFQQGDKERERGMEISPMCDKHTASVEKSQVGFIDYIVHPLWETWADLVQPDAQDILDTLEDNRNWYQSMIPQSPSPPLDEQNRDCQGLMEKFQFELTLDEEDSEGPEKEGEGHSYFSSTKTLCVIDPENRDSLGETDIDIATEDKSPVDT
Chain of Dual specificity protein kinase CLK4 (Homo sapiens) (Q9HAZ1 whole entry, looked up): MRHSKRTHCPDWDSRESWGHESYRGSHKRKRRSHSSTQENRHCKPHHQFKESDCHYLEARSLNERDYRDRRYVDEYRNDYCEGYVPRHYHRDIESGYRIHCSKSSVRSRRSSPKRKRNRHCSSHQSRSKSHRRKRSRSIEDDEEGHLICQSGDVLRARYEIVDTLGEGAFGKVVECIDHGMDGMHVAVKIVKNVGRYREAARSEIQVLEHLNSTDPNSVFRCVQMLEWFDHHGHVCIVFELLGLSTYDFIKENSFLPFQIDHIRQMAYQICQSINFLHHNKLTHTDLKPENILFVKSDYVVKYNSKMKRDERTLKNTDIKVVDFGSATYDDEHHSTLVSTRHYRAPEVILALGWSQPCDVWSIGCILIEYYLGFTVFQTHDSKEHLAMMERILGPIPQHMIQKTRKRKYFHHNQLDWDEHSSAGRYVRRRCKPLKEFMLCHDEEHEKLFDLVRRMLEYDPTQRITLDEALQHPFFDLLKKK
Chain of Glucocorticoid receptor (Homo sapiens) (P04150 whole entry, looked up, the tested form may be a part): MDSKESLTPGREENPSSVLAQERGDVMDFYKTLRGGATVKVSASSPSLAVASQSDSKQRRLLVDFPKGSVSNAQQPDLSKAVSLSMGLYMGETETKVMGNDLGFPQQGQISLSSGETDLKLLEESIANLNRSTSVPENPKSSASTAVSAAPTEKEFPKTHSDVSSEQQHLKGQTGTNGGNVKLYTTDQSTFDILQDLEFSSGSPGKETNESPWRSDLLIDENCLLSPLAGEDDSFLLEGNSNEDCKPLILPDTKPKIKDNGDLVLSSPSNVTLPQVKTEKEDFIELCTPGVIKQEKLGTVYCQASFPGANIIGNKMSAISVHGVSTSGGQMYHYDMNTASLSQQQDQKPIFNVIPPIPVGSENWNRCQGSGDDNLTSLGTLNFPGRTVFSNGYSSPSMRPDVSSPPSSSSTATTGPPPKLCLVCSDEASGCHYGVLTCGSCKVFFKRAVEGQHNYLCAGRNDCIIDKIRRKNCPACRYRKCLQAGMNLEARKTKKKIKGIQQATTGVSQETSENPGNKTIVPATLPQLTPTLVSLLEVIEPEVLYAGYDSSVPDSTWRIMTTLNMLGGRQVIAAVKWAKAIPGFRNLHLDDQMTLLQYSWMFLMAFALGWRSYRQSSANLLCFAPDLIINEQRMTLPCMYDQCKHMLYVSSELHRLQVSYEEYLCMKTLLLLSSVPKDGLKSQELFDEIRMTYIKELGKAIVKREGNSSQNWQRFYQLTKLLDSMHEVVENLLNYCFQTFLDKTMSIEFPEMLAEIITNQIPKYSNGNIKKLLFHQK
Chain of Lysosomal acid glucosylceramidase (Homo sapiens) (P04062 whole entry, looked up): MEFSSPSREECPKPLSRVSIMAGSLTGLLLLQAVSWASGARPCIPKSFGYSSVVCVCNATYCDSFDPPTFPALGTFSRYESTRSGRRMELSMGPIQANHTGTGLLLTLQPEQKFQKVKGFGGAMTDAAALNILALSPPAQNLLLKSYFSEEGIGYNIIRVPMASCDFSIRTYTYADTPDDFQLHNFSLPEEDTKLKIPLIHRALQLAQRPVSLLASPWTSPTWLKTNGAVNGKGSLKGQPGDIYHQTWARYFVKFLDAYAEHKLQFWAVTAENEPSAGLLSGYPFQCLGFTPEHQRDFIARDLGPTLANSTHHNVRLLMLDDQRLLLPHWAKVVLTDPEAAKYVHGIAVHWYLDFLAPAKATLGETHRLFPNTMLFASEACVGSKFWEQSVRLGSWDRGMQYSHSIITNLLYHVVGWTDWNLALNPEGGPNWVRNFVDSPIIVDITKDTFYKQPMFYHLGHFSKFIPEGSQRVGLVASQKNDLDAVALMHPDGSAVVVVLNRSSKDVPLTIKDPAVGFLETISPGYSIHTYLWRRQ
Chain of Ubiquitin carboxyl-terminal hydrolase 1 (Homo sapiens) (O94782 whole entry, looked up): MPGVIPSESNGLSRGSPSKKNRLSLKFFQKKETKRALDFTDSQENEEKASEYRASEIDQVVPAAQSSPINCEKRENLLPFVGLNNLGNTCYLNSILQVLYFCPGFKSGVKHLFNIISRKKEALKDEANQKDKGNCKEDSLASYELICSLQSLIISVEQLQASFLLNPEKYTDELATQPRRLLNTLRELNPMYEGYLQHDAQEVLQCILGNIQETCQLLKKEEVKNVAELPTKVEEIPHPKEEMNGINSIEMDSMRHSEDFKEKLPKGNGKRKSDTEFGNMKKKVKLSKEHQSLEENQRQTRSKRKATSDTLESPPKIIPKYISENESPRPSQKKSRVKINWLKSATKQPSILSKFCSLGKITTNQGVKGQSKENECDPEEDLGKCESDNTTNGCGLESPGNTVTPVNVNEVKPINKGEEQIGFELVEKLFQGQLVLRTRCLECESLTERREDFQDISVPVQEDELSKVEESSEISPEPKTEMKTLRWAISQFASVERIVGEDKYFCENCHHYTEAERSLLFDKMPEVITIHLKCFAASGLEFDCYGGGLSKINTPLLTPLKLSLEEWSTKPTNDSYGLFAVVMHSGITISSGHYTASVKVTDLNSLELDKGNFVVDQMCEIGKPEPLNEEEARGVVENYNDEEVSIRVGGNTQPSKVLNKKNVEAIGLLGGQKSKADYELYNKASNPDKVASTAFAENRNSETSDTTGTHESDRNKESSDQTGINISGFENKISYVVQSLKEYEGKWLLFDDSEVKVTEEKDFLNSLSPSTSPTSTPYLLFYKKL
Chain of Cytochrome P450 3A4 (Homo sapiens) (P08684 whole entry, looked up): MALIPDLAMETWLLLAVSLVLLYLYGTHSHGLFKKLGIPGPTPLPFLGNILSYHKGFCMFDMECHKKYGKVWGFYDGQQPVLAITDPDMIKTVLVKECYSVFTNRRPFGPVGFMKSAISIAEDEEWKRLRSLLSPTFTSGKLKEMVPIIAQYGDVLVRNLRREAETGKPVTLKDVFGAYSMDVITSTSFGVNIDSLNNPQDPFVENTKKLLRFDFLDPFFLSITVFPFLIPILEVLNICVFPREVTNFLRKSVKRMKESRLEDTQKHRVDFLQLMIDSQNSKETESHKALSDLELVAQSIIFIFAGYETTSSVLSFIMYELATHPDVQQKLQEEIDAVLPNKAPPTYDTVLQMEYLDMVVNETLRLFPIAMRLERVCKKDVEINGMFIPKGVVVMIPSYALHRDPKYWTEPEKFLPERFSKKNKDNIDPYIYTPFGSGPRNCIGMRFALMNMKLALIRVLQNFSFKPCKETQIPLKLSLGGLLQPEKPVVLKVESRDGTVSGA

For `COc1ccc(-c2nc3cnc(Nc4cccc(OC)c4)nc3n(C[C@H]3CCCO3)c2=O)cc1`, the Potency was > 11.4 µM (inactive) in [1], > 9.22 µM (inactive) in assay [5] and > 46 µM (inactive) in assay [6]. The activity change, negative = inhibition is -24.6% (inactive) in assay [2], -19.9% (inactive) in assay [3] and -4.84% (inactive) in [10]. In addition, the activity, negative = inhibition in [4] was 16.7% (inactive). Further, in assay [7], the compound was called inactive. For the same compound, the Potency result in assay [8], in assay [9], in assay [11], in assay [12], in [13] and in assay [14] was “inactive” in each case. The Potency result in assay [15] is “inactive”. Also, the max response is -7.08% in [10] (setting [17]) and -12.2% in assay [10] (setting [18]).
`COCCn1c(=O)c(-c2cccc(C#N)c2)nc2cnc(OC)nc21`: the Potency in assay [1] is > 11.4 µM (inactive); in [5], > 9.22 µM (inactive); in assay [6], > 46 µM (inactive). Also, the activity change, negative = inhibition in assay [2] was -22.4% (inactive); in assay [3] it was 4.96% (inactive); in assay [10] it was 4.12% (inactive). The activity, negative = inhibition in assay [4] is -9.77% (inactive). In addition, the compound was classed as inactive in [7]. For the same compound, the activation in assay [16] is -7.08% (inactive). Also, the max response turned out to be 19.6% in assay [10] (setting [17]) and 22% in [10] (setting [18]). For the same compound, the Potency entry in assay [11], in assay [12], in assay [13] and in [15] was “inactive” throughout.
As for `COc1ccc(-c2nc3cnc(N4CCOCC4)nc3n(C3CC3)c2=O)cc1`, the Potency in assay [1] is > 11.4 µM (inactive); in assay [5], > 9.22 µM (inactive); in [6] it was > 46 µM (inactive). In addition, the activity change, negative = inhibition is 3.24% (inactive) in assay [2], 8.69% (inactive) in assay [3] and 1.26% (inactive) in assay [10]. Further, the compound was classed as inactive in [7]. In addition, the max response in assay [10] (setting [17]) was 9.72%; in assay [10] (setting [18]), 11.8%. The Potency result in assay [11], in assay [12], in assay [13], in assay [14] and in assay [15] was “inactive” throughout.
For `COc1ccc(Oc2ncc3nc(-c4ccc(OC)cc4)c(=O)n(C4CC4)c3n2)cc1`, the Potency is > 11.4 µM (inactive) in assay [1], > 9.22 µM (inactive) in assay [5] and > 46 µM (inactive) in [6]. Moreover, the values for the activity change, negative = inhibition in assay [2], in [3] and in assay [10] were -17.1% (inactive), 18.7% (inactive) and -0.219% (inactive), respectively. Also, the activity, negative = inhibition in assay [4] was -1.53% (inactive). Moreover, the compound was classed as inactive in assay [7]. In addition, the Potency entry in [8], in [11], in [12], in assay [13], in assay [14] and in [15] was “inactive” each time. The activation in assay [16] is 12.9% (inactive). Also, the max response is 4.42% in assay [10] (setting [17]) and -0.829% in assay [10] (setting [18]).
For `COc1ncc2nc(-c3ccc(F)cc3)c(=O)n(-c3ccccc3)c2n1`, the Potency is > 11.4 µM (inactive) in assay [1], > 9.22 µM (inactive) in assay [5] and > 46 µM (inactive) in assay [6]. Further, the activity change, negative = inhibition is -5.39% (inactive) in assay [2], -7.66% (inactive) in assay [3] and 2.16% (inactive) in assay [10]. Also, the activity, negative = inhibition in assay [4] is -2.33% (inactive). In addition, the compound was classed as inactive in assay [7]. In addition, the Potency result in [8], in assay [11], in assay [12], in [13] and in assay [15] was “inactive” in each case. In addition, the max response was -0.95% in assay [10] (setting [17]) and -1.99% in [10] (setting [18]).
`Cc1nc2cnc(Nc3ccccc3)nc2n(Cc2ccc(F)cc2)c1=O`: the Potency in assay [1] is > 11.4 µM (inactive); in assay [5], > 9.22 µM (inactive); in [6], > 46 µM (inactive). The activity change, negative = inhibition in assay [2] is -12.8% (inactive); in assay [3], -23.6% (inactive); in assay [10], 1.06% (inactive). Besides, the activity, negative = inhibition in assay [4] is 2.69% (inactive). In [7], the compound was called inactive. The Potency result in assay [8], in assay [11], in assay [12], in [13], in assay [14] and in assay [15] was “inactive” each time. The max response is 7.11% in assay [10] (setting [17]) and 6.57% in assay [10] (setting [18]).
